Measurements from PubChem BioAssay AID588683 (Broad Institute, 2011).
Measured potencies and affinities stand elsewhere. Active and inactive are the calls of the source. No rule for the calls is given here.

molecular target: Kelch-like ECH-associated protein 1 (Homo sapiens) + Nuclear factor erythroid 2-related factor 2 (Homo sapiens) (UniProt Q14145+Q16236); assay: disruptors of Keap1 binding to Nrf2 peptide – biochemical, fluorescence polarization, cherry-picked samples, dose response (AID 588683); conditions: plate reader; series mostly up to 26 µM;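 also: Kelch domain of Keap1 binding a fluorescein-labelled 9mer Nrf2 peptide; more negative means stronger inhibition of peptide binding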
Sequence (Q14145 whole entry, looked up, the tested form may be a part): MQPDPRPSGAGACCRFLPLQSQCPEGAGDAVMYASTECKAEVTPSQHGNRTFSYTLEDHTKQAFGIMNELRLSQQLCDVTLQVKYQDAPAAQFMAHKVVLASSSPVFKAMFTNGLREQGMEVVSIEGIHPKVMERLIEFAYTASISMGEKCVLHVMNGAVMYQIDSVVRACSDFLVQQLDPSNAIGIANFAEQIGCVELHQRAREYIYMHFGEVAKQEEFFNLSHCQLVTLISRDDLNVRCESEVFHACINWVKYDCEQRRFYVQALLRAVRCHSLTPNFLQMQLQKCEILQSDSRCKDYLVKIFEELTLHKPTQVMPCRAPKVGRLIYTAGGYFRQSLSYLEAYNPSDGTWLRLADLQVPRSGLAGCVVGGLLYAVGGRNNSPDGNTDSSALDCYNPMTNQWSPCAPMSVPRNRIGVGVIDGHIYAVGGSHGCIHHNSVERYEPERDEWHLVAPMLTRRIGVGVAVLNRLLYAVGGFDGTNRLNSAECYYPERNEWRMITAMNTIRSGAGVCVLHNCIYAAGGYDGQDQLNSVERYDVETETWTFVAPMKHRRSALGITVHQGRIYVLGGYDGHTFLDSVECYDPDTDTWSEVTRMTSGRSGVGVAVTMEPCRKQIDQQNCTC
Sequence (Q16236 whole entry, looked up, the tested form may be a part): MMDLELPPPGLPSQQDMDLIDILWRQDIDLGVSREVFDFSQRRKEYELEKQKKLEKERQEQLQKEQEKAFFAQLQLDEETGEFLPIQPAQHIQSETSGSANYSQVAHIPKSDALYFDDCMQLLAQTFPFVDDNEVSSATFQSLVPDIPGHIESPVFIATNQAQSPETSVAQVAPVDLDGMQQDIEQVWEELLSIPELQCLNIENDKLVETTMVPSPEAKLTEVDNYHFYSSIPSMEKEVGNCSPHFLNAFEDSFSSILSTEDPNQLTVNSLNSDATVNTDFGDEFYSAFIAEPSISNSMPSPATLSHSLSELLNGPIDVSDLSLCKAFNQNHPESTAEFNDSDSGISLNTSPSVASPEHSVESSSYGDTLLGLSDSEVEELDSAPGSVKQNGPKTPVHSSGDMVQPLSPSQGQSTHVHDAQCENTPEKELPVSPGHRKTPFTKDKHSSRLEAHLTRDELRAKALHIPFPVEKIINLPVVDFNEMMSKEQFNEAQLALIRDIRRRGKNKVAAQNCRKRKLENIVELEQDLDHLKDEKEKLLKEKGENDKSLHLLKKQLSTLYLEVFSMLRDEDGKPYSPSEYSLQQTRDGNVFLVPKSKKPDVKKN

outcome, inactive:
CCCCC(CC)C(=O)Oc1ccc(O)c(C(C)(C)C)c1 (stereo not drawn)
CC(C)Cn1c(N)c(C(=O)CSc2nnc(-c3ccco3)n2C)c(=O)n(C)c1=O
CCCCCSc1nnc2c(n1)OC(C)N(C(C)=O)c1ccccc1-2 (stereo not drawn)
CCOC(=O)N1CCN(Cc2ccccc2Cl)CC1
CC[C@H](C)[C@H](NC(=O)OCc1ccccc1)C(=O)OCC(=O)N1CCN(c2ccc(F)cc2)CC1
Cc1ccc(-n2nnnc2SCC(=O)c2c(N)n(C3CC3)c(=O)[nH]c2=O)cc1
O=C1C(=Cc2ccco2)CCC1=Cc1ccco1
COc1ccc(N(Cc2ccccc2)S(=O)(=O)c2cccc(C(=O)Nc3ncccc3C)c2)cc1
Cc1[nH]nc2c1C(CC(C)C)C(C#N)=C(N)O2 (stereo not drawn)
COc1cccc(C2=CC(c3cccs3)n3nnnc3N2)c1 (stereo not drawn)
CN1CC=C2C(C#N)=C(N)C(C#N)(C#N)C(c3ccsc3)C2C1 (stereo not drawn)
COc1ccc(C2c3ccc(O)cc3Oc3ncn(CCCO)c(=N)c32)cc1OC (stereo not drawn)
O=c1[nH]c2cc(C(F)(F)F)ccc2n1-c1cc(C(F)(F)F)ccc1O
CCOc1ccc(S(=O)(=O)Nc2cccc(C(=O)NCCCn3ccnc3)c2)cc1
COC(=O)N/N=C/c1cn(Cc2ccccc2Cl)c2ccccc12
CCCC1C2CN(C(C)C)CC=C2C(C#N)=C(N)C1(C#N)C#N (stereo not drawn)
c1ccc(-c2cn3nc4c(nc3n2)CCCC4)cc1
O=S(=O)(O)c1ccc(O)c2cc(Nc3ccccc3)ccc12
CC(C)(C)c1ccccc1NC(=O)NC1CCN(Cc2c(F)cccc2Cl)CC1
O=C(CCCCl)NC(=S)Nc1ccc(N2CCOCC2)cc1
COc1[nH]c(/N=C/c2ccccc2)c(C#N)c1C#N
CCC(C)(C)n1nnnc1C(c1cc2ccc(OC)cc2[nH]c1=O)N1CCc2ccccc2C1 (stereo not drawn)
COc1ccc(OC)c(S(=O)(=O)Nc2ccc(F)cc2)c1
Cc1cc(=O)c2c([nH]1)c(C)cc1[nH]c(C)c(C)c12
Cn1ccnc1Sc1cc(NCCCO)c([N+](=O)[O-])c2nonc12
CCc1cc[n+](-c2nc([O-])sc2C=O)cc1
CCOC(=O)C1=C(C)NC(C)=C(C(=O)OCC)C1c1ccc([N+](=O)[O-])s1
Cc1nc(NS(=O)(=O)c2ccccc2)sc1NC(=O)OCCN(C)C
Cc1ccc(C2=CC(c3cccs3)n3nnnc3N2)cc1 (stereo not drawn)
CCOC(=O)C1=C(CSc2nc3c(cc2C#N)CN(C)CC3)OC(N)=C(C#N)C1c1ccncc1 (stereo not drawn)
CCSc1ncc(Cl)c(C(=O)Nc2ccccc2OC)n1
O=C(Cc1ccc(S(=O)(=O)N2CCOCC2)s1)Nc1nc2c(s1)CCCC2
Cn1c(SCC(=O)c2cc(Cl)c(Cl)s2)nnc1-c1ccco1
Cc1sc2ccccc2[n+]1CC(=O)c1ccccc1
CN1/C(=C\C=C(/C#N)C(=O)Nc2ccc(Cl)cc2)C(C)(C)c2ccccc21
COc1ccccc1NC(=O)C(C)OC(=O)C1COc2ccccc2O1 (stereo not drawn)
CC(Sc1nc2ccccc2s1)C(=O)Nc1nnc(C(C)C)s1 (stereo not drawn)
COc1ccc2c(c1)c1nc3ccccc3nc1n2CC(=O)OC(C)C
